Most compounds without a hit are left out; they make up all but 2.4% or so of the library.
HMGR II inh: E. faecalis class II HMG-CoA reductase inhibition; purified E. faecalis HMGR, NADPH absorbance 340 nm kinetic; inhibition, % at 10 µM; 190,000 compounds, 0.41% hits;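 active means inhibition above a set limit, the median over all tested compounds plus 3 SD, cut at about 9.5% in these data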;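 further: enzyme runs in reverse so mevalonate oxidation gives rising NADPH absorbance; 0% = complete reaction with DMSO and 100% = background rate lacking mevalonate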
PABP polyA inh: blocks human PABP binding to poly(A) RNA. P11940. fluorescence polarization. calls only at 35 µM. 290,000 compounds, 1% hits. AID 2014;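 further: calls also rest on retests at 20 µM and on dose response follow-up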
eIF4H inh: inhibitors of RNA binding by human eIF4H; inhibition, % at 35 µM; 290,000 compounds, 0.94% hits; Q15056; eIF4H fluorescence polarization binding assay;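 further: calls also rest on retests at 20 µM and on dose response follow-up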
PHOSPHO1 inh: inhibitors of human PHOSPHO1 phosphatase. 290,000 compounds, 1.1% hits. inhibition, % at 13.3 µM. AID 1565. Q8TCT1. recombinant PHOSPHO1, absorbance phosphatase assay; in the data active means inhibition above about 60%
PABP1 MLLE inh: blocks PAM2 peptide binding to the PABP1 MLLE domain; P11940; GST-MLLE / FITC-PAM2 fluorescence polarization; inhibition, % at 20 µM; 360,000 compounds, 0.36% hits; in the data active means inhibition above about 35%, passing the limit was not always enough;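 further: plate controls were DMSO wells with GST-MLLE for no effect and wells lacking GST-MLLE protein for full effect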
* marks the source's active call; other numbers are inactive results; i = inactive; . = no result shown; + = active, no number. Unless noted, how the calls were made is not given here.

SMILES	HMGR II inh	PABP polyA inh	eIF4H inh	PHOSPHO1 inh	PABP1 MLLE inh
Cc1ccc(/C=N/Nc2nncc(-c3ccccc3)n2)o1	-1.3	i	-0.9	23.3	-4.7
O=C(Nc1nnc(-c2ccc(F)cc2)o1)C1CCCN1S(=O)(=O)c1cccs1 (stereo not given)	.	.	.	.	-1.1
CCOC(=O)Cn1c(C)cc(=O)c2cccc(C)c21	12.2*	i	-3.5	-3.3	-3.3
Nc1nc(Sc2c([N+](=O)[O-])cc(C(F)(F)F)cc2[N+](=O)[O-])n[nH]1	.	i	7.2	-27.3	39.5*
C=CCN1C(=O)/C(=C/c2ccc(O)cc2)S/C1=N/c1nccs1	-1.2	i	-8.4	11.1	-99.3
O=C(C1CCN(S(=O)(=O)N2CCC3(CC2)OCCO3)CC1)N1CCN(Cc2ccccc2)CC1	-0.3	i	-4.1	63.9*	-0.9
NNC(=O)c1[nH]c2ccc(Cl)cc2c1-c1ccccc1	.	i	-9.7	32.7	5.6
CCCCNC(=O)c1ccc2nc(-c3ccco3)c(-c3ccco3)nc2c1	1.7	+	93.9*	-9.0	19.6
O=C(N/N=C/C=C/c1ccccc1[N+](=O)[O-])c1cccs1	-4.3	i	-8.7	-4.0	-16.7
CC(=O)Nc1ccccc1C(=O)N1CCN(Cc2ccccc2)CC1	-1.8	i	-2.5	-0.6	-0.6
O=C1S/C(=C\C=C\c2ccco2)C(=O)N1c1ccc(O)cc1	-4.9	i	88.4	3.0	7.7
CCCCCC(C)NC(=O)c1ccoc1C (stereo not given)	10.6*	i	3.6	21.9	11.3
Cc1ccc[n+](C(C(=S)NCc2ccco2)=C([O-])c2ccccc2Cl)c1	.	.	.	.	0.1
Cc1c(O)cnc2nn(-c3ccccc3)c(=N)n12	.	.	.	.	-4.0
N=c1c(S(=O)(=O)c2ccc(Br)cc2)cc2c(=O)n3ccccc3nc2n1Cc1ccco1	.	+	96.5*	11.9	-30.6
O=C(N/N=C/c1ccncc1)c1cc2ccccc2cc1O	.	i	-5.4	61.0*	-6.2
O=C(Nc1ccc(F)cc1)Nc1ccc([N+](=O)[O-])cn1	-3.7	+	3.0*	-12.6	8.2
CCN(Cc1ccncc1)C(=O)CCc1nnc(CCc2ccc(OC)cc2)o1	-2.7	i	-6.4	3.5	-0.4
CC(C)(C)c1ccc(/C([O-])=C(/C(=S)NCc2ccco2)[n+]2ccccc2)cc1	-4.5	+	31.8*	83.5*	.
CCNC(=S)NNC(=O)c1ccc(OC(F)F)cc1	-7.6	i	-2.6	73.3*	-7.3
C=CC[n+]1c(-c2ccc(C)cc2)csc1Nc1ccc(NC(C)=O)cc1	5.8	i	-8.9	15.0	-11.6
Cc1ccc(Sc2ncccc2O)cc1	.	.	.	.	9.6
CN(CC(=O)Nc1ccccc1Br)C(=O)c1cc2c(s1)CCCCC2	.	.	.	.	2.5
CC1=C(SCCC#N)S/C(=C2\SC(C)=C(SCCC#N)S2)S1	-3.5	i	3.9	95.2*	26.4
COc1ccc(C(=O)O)cc1NC(=S)NC(=O)CSc1ccc(Cl)cc1	.	i	-13.3	22.6	40.3*
SMILES	HMGR II inh	PABP polyA inh	eIF4H inh	PHOSPHO1 inh	PABP1 MLLE inh
COc1ccc(/C=N/NC(=O)c2nnn(-c3nonc3N)c2CN(C)c2ccccc2)cc1	.	i	-3.5	-28.1	7.1
O=C(CSc1nc(O)c(Cc2ccccc2)c(=O)[nH]1)Nc1ccccc1	-2.4	i	0.9	6.3	42.6*
O=S(=O)(c1ccc(F)cc1)N1CN(Cc2ccco2)c2nc3ccccc3nc21	2.2	+	122.4*	5.7	-2.5
COc1ccc2c(c1)c(=O)c(C(=O)c1ccccc1)cn2Cc1ccc(C)cc1	13.5*	i	-7.6	-23.4	10.4
CCc1cccc(NC(=O)CCS(=O)(=O)c2ccc(Br)cc2)c1	.	i	80.8*	5.2	-8.3
O=C(Nc1ccc(Cl)c(Cl)c1)Nc1ccc([N+](=O)[O-])cn1	.	i	1.6	25.4	-0.8
Cc1cc(NC(=O)CSc2nnc(-c3cccnc3)n2N)no1	-5.4	i	-0.2	73.6*	-19.3
COc1ccc(S(=O)(=O)Nc2cccc(S(=O)(=O)N3CCCC3)c2)cc1OC	.	.	.	.	8.3
CN(C)CCC(O)(c1ccccc1)c1ccccc1Cl (stereo not given)	.	.	.	.	-10.9
O=C(c1ccc2c(c1)OCO2)C1CCCN(Cc2ccc3nsnc3c2)C1 (stereo not given)	10.7*	i	-14.8	32.8	0.2
O=C(COc1ccc([N+](=O)[O-])cc1Cl)N1CCOCC1	.	i	-1.3	33.1	1.2

High-throughput results deposited in PubChem by several laboratories.
